Where a name gives a salt, the structure may show the parent alone. ± gives the standard deviation of the averaged measurements.
Assays:
[1] = test system: Saccharomyces cerevisiae BY4741 SeMeCo community; test: mean cell size (pixel area) (pixels); higher = larger cells; details: 10 µM; 24 h; SM minimal medium
How it was run: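 A fluorescent Saccharomyces cerevisiae BY4741 community carrying four plasmids was used, with each plasmid complementing one auxotrophy and bearing a fluorescent marker. An overnight preculture at OD600 = 1.0 was diluted to OD600 = 0.3, and 70 µl went into 384-well plates acoustically predosed with drug (final 10 µM) in SM medium for 24 h. After paraformaldehyde fixation, cells were imaged by automated confocal microscopy and analysed in Harmony, giving the mean cell pixel area per well. Each value is the average of 3 replicates. Same SeMeCo high-content imaging drug screen: Selleck FDA-approved drugs at 10 µM, 24 h in SM medium, 384-well plates, 3 replicates.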

[2] = test system: Saccharomyces cerevisiae BY4741 SeMeCo community; test: z-score of prototroph abundance vs DMSO median; higher = larger share of this subpopulation than in DMSO controls; details: 10 µM; 24 h; SM minimal medium; subpopulation (auxotrophy): Prototroph
How it was run: (§1)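 Subpopulation abundance was reported as a z-score against the median of vehicle wells. The Saccharomyces cerevisiae BY4741 community, carrying four plasmids that each restored one auxotrophy and encoded a distinct fluorescent protein, was grown 24 h in minimal SM medium in 384-well plates holding library drugs at 10 µM final. Cells were paraformaldehyde-fixed and imaged by automated confocal microscopy, with single-auxotroph fluorescent strains used for thresholds and autofluorescence correction.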

[3] = test system: Saccharomyces cerevisiae BY4741 SeMeCo community; test: z-score of subpopulation abundance vs DMSO median, subpopulation auxotrophic for L; higher = larger share of this subpopulation than in DMSO controls; details: 10 µM; 24 h; SM minimal medium; subpopulation (auxotrophy): L
How it was run: as §1

[4] = test system: Saccharomyces cerevisiae BY4741 SeMeCo community; test: z-score of subpopulation abundance vs DMSO median, subpopulation auxotrophic for U; higher = larger share of this subpopulation than in DMSO controls; details: 10 µM; 24 h; SM minimal medium; subpopulation (auxotrophy): U
How it was run: as §1

[5] = test system: Saccharomyces cerevisiae BY4741 SeMeCo community; test: z-score of subpopulation abundance vs DMSO median, subpopulation auxotrophic for H; higher = larger share of this subpopulation than in DMSO controls; details: 10 µM; 24 h; SM minimal medium; subpopulation (auxotrophy): H
How it was run: as §1

[6] = test system: Saccharomyces cerevisiae BY4741 SeMeCo community; test: z-score of subpopulation abundance vs DMSO median, subpopulation auxotrophic for LU; higher = larger share of this subpopulation than in DMSO controls; details: 10 µM; 24 h; SM minimal medium; subpopulation (auxotrophy): LU
How it was run: as §1

[7] = test system: Saccharomyces cerevisiae BY4741 SeMeCo community; test: z-score of subpopulation abundance vs DMSO median, subpopulation auxotrophic for LM; higher = larger share of this subpopulation than in DMSO controls; details: 10 µM; 24 h; SM minimal medium; subpopulation (auxotrophy): LM
How it was run: as §1

[8] = test system: Saccharomyces cerevisiae BY4741 SeMeCo community; test: z-score of subpopulation abundance vs DMSO median, subpopulation auxotrophic for HM; higher = larger share of this subpopulation than in DMSO controls; details: 10 µM; 24 h; SM minimal medium; subpopulation (auxotrophy): HM
How it was run: as §1

[9] = test system: Saccharomyces cerevisiae BY4741 SeMeCo community; test: z-score of subpopulation abundance vs DMSO median, subpopulation auxotrophic for HU; higher = larger share of this subpopulation than in DMSO controls; details: 10 µM; 24 h; SM minimal medium; subpopulation (auxotrophy): HU
How it was run: as §1

[10] = test system: Saccharomyces cerevisiae BY4741 SeMeCo community; test: z-score of subpopulation abundance vs DMSO median, subpopulation auxotrophic for UM; higher = larger share of this subpopulation than in DMSO controls; details: 10 µM; 24 h; SM minimal medium; subpopulation (auxotrophy): UM
How it was run: as §1

[11] = test system: Saccharomyces cerevisiae BY4741 SeMeCo community; test: z-score of subpopulation abundance vs DMSO median, subpopulation auxotrophic for HL; higher = larger share of this subpopulation than in DMSO controls; details: 10 µM; 24 h; SM minimal medium; subpopulation (auxotrophy): HL
How it was run: as §1

[12] = test system: Saccharomyces cerevisiae BY4741 SeMeCo community; test: z-score of subpopulation abundance vs DMSO median, subpopulation auxotrophic for HLU; higher = larger share of this subpopulation than in DMSO controls; details: 10 µM; 24 h; SM minimal medium; subpopulation (auxotrophy): HLU
How it was run: as §1

[13] = test system: Saccharomyces cerevisiae BY4741 SeMeCo community; test: z-score of subpopulation abundance vs DMSO median, subpopulation auxotrophic for HLM; higher = larger share of this subpopulation than in DMSO controls; details: 10 µM; 24 h; SM minimal medium; subpopulation (auxotrophy): HLM
How it was run: as §1

[14] = test system: Saccharomyces cerevisiae BY4741 SeMeCo community; test: z-score of subpopulation abundance vs DMSO median, subpopulation auxotrophic for HUM; higher = larger share of this subpopulation than in DMSO controls; details: 10 µM; 24 h; SM minimal medium; subpopulation (auxotrophy): HUM
How it was run: as §1

[15] = test system: Saccharomyces cerevisiae BY4741 SeMeCo community; test: z-score of subpopulation abundance vs DMSO median, subpopulation auxotrophic for LUM; higher = larger share of this subpopulation than in DMSO controls; details: 10 µM; 24 h; SM minimal medium; subpopulation (auxotrophy): LUM
How it was run: as §1

[16] = test system: Saccharomyces cerevisiae BY4741 SeMeCo community; test: z-score of subpopulation abundance vs DMSO median, subpopulation auxotrophic for HLUM; higher = larger share of this subpopulation than in DMSO controls; details: 10 µM; 24 h; SM minimal medium; subpopulation (auxotrophy): HLUM
How it was run: as §1

Cc1c(OCC(F)(F)F)ccnc1C[S+]([O-])c1nc2ccccc2[nH]1 (stereo not drawn) [Lansoprazole]
mean cell size [1]: 12.5 ± 0.14 | z-score of prototroph abundance [2]: -0.04 | z-score of subpopulation abundance [3]: 1.12 | z-score of subpopulation abundance [4]: -0.71 | z-score of subpopulation abundance [5]: 1.84 | z-score of subpopulation abundance [6]: -0.54 | z-score of subpopulation abundance [7]: 1.16 | z-score of subpopulation abundance [8]: -0.45 | z-score of subpopulation abundance [9]: 0.54 | z-score of subpopulation abundance [10]: -1.1 | z-score of subpopulation abundance [11]: 2.01 | z-score of subpopulation abundance [12]: 0.76 | z-score of subpopulation abundance [13]: 0.03 | z-score of subpopulation abundance [14]: -0.3

CCCCOC(=O)c1ccc(O)cc1 [Butylparaben]
mean cell size [1]: 12.3 ± 0.29 | z-score of prototroph abundance [2]: 1.77 | z-score of subpopulation abundance [3]: -0.62 | z-score of subpopulation abundance [5]: -1.64 | z-score of subpopulation abundance [6]: -1.79 | z-score of subpopulation abundance [7]: -0.49 | z-score of subpopulation abundance [8]: -1.19 | z-score of subpopulation abundance [9]: -1.93 | z-score of subpopulation abundance [10]: -1.24 | z-score of subpopulation abundance [11]: -0.99 | z-score of subpopulation abundance [12]: -1.3 | z-score of subpopulation abundance [13]: -0.41 | z-score of subpopulation abundance [14]: -1.38 | z-score of subpopulation abundance [15]: -0.62 | z-score of subpopulation abundance [16]: 0.07

CCn1cc(C(=O)O)c(=O)c2cc(F)c(N3CCNC(C)C3)c(F)c21 (stereo not drawn) [Lomefloxacin HCl]
mean cell size [1]: 12.1 ± 0.14 | z-score of prototroph abundance [2]: -1.02 | z-score of subpopulation abundance [3]: 1.02 | z-score of subpopulation abundance [4]: -0.45 | z-score of subpopulation abundance [5]: 0.73 | z-score of subpopulation abundance [6]: 0.53 | z-score of subpopulation abundance [9]: 0.12 | z-score of subpopulation abundance [10]: 0.51 | z-score of subpopulation abundance [11]: 1.2 | z-score of subpopulation abundance [12]: 1.38 | z-score of subpopulation abundance [13]: 0.25 | z-score of subpopulation abundance [14]: 0.66 | z-score of subpopulation abundance [15]: 1.32 | z-score of subpopulation abundance [16]: 0.54

Source: the supplement of paper PMC8975748
